Molecules are shown by their SMILES. Values joined by “and” are separate entries in the source; they are usually repeats but may differ in a detail not shown here. Identical values can stand only once. Results filed as inconclusive are left out. A structure can be active in one record and inactive in another. Active and inactive are the calls of the source. Unless noted, the call rests on the fitted dose curve.

The nature of test [1]: Nuclear factor erythroid 2-related factor 2/antioxidant responsive element (Nrf2/ARE) small molecule agonists: qHTS cell viability counter screen in human keratinocytes (AID 1919968; active means well fitted curve in the direction sought with a large enough effect in the repeat runs; an effect the other way counts as inactive or inconclusive; further: nearly all actives have a fitted effect of over 55% in size). The method, boiled down:
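Cells of the KeratinoSens line were plated at 1,500 per well and left for 5 h before compound transfer from DMSO stocks. After a 23 h incubation (37 C, 5% CO2), CellTiter-Fluor was added. Signal was taken as fluorescence intensity 1 h later.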

The target of test [2] is KiSS-1 receptor (Homo sapiens) (UniProt Q969F8). Put plainly: Human kisspeptin (KISS1R) small molecule agonists, calcium flux assay in KISS1R-HEK293 cells (AID 1920064; active means well fitted curve in the direction sought with a large enough effect in the repeat runs; an effect the other way counts as inactive or inconclusive). The method, boiled down:
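Cell line: HEK293, stable human KISS1R. Dye loading 1 h at 37 C after 18 h culture. Read: kinetic fluorescence, 480/540 nm, 3 min at 1 s intervals.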
(In general: Calcium assays in cells follow changes in intracellular calcium, usually with a dye or a luminescent sensor.)

Test [3] is described as follows: G protein-coupled receptor (GPCR) small molecule agonists, calcium flux assay: HEK293 wild type cell line counter screen (AID 1920065). The method, boiled down:
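Tox21 10K compounds, 15 concentrations each in triplicate, pin-transferred in DMSO onto dye-loaded cells; kinetic read at 480/540 nm for 3 min, 1 s intervals.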

Test [4] in a line: p53 small molecule agonists, cell-based qHTS assay with human liver microsomes (AID 1963577). The method, boiled down: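 p53RE-bla cells, 4,000/well, compound added after 5 h, with human liver microsomes 0.5 mg/mL and NADPH 0.5 mg/mL final; 16 h at 37 C, then LiveBLAzer 2 h RT, fluorescence.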
On the technique in general: In qHTS, concentration-response curves come from the screen itself.

Test [5] is described as follows: p53 small molecule agonists, cell-based qHTS assay with rat liver microsomes (AID 1963578). The gist of the method:
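p53RE-bla cells, 4,000/well, pre-incubated 5 h, then given compounds plus rat liver microsomes (0.5 mg/mL final) and NADPH (0.5 mg/mL final). Incubation 16 h at 37 C; beta-lactamase reporter read by LiveBLAzer fluorescence after 2 h at room temperature.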

Test [6] can be described thus: p53 small molecule agonists, cell-based qHTS assay with human liver microsomes: qHTS cell viability counter screen (AID 1963579). Further: nearly all actives have a fitted effect of over 45% in size. The gist of the method: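 p53RE-bla cells, 4,000/well, dosed 5 hours after plating, with human liver microsomes (0.5 mg/mL final) plus NADPH (0.5 mg/mL final), 16 hours at 37 C. Viability read as CellTiter-Glo luminescence after 30 min at room temperature.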

The nature of test [7]: p53 small molecule agonists, cell-based qHTS assay with rat liver microsomes: qHTS cell viability counter screen (AID 1963580). Further: nearly all actives have a fitted effect of over 45% in size. The gist of the method:
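Counter screen for cytotoxicity under metabolic activation: rat liver microsomes and NADPH, 0.5 mg/mL final each, added with compounds to p53RE-bla HCT-116 cells; 16 h at 37 C, then ATP luminescence read.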

Test [8] can be described thus: p53 small molecule agonists, cell-based qHTS assay: qHTS cell viability counter screen (AID 1963581). Further: nearly all actives have a fitted effect of over 45% in size. The gist of the method:
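ATP content measured by luminescence in HCT-116 p53RE-bla cells treated 16 h at 37 C, same wells as the reporter screen.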

Test [9] addresses 5-hydroxytryptamine receptor 2A (Homo sapiens) (UniProt P28223). The experiment in a line: 5-hydroxytryptamine receptor 2A (HTR2A) small molecule antagonists, cell-based qHTS assay (AID 1963586). Further: nearly all actives have a fitted effect of over 45% in size. The gist of the method:
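CHO cells stably expressing human HTR2A were plated for 18 h at 37 C, then loaded with calcium dye for 1 h. Compounds were preincubated 5 min at room temperature before DOI (4 nM solution) was added. Kinetic fluorescence was read for 3 min.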

The target is the same in test [10]. Put plainly: 5-hydroxytryptamine receptor 2A (HTR2A) small molecule agonists, cell-based qHTS assay (AID 1963587). Further: nearly all actives have a fitted effect of over 30% in size. The method, boiled down: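 HTR2A-CHO cells, plated 18 h at 37 C/5% CO2, dye-loaded 1 h at 37 C; compounds in DMSO added by pin tool (agonist mode). Intracellular calcium flux read as kinetic fluorescence on FDSS over 2 min at 1 s intervals.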
The target of test [11] is Muscarinic acetylcholine receptor M1 (Homo sapiens) (UniProt P11229). The experiment in a line: Cholinergic receptor muscarinic 1 (CHRM1) small molecule antagonists, cell-based qHTS assay (AID 1963588). Further: nearly all actives have a fitted effect of over 40% in size. The method, boiled down: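 Compounds were tested at 15 concentrations in three independent runs. Dye-loaded CHRM1-CHO cells were exposed 5 min at room temperature before stimulation by acetylcholine added at 50nM. Intracellular calcium was read kinetically on FDSS for 3 min.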

The target is the same in test [12]. The experiment in a line: Cholinergic receptor muscarinic 1 (CHRM1) small molecule agonists, cell-based qHTS assay (AID 1963589). Further: nearly all actives have a fitted effect of over 35% in size. The gist of the method: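 Homogeneous fluorescence calcium flux, agonist mode. Human M1-expressing CHO cells; compound dosed at 15 concentrations, three independent runs; signal sampled every 1 sec.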
Test [13] is described as follows: cAMP Responsive Elements (CRE) small molecule agonists, cell-based qHTS assay (AID 1963590). Further: potency means the concentration at half of the fitted maximal effect. The method, boiled down:
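HEK 293T cells stably bearing CRE-bla were plated at 2,000 cells per well and rested 18 h. Compounds, positive controls or DMSO were added for 3 h at 37 C. LiveBLAzer B/G substrate was then loaded for 2 h at room temperature.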

Test [14] concerns the target Beta-2 adrenergic receptor (Homo sapiens) (UniProt P07550). Put plainly: Adrenergic beta2 receptor (ADRB2) small molecule antagonists, cell-based qHTS assay (AID 1963592). Further: nearly all actives have a fitted effect of over 50% in size. Further: potency means the concentration at half of the fitted maximal effect. The method, boiled down:
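Assay format: CHO-ADRB2 cells, 18-20hr seeding at 37C/5% CO2, then compound plus 1nM isoproterenol agonist mix for 0.5hr RT. Homogeneous time-resolved fluorescence cAMP detection after 1hr, expressed as 665/615 nm ratio.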

The target is the same in test [15]. The experiment in a line: Adrenergic beta2 receptor (ADRB2) small molecule agonists, cell-based qHTS assay (AID 1963593). Further: potency means the concentration at half of the fitted maximal effect.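 On activation: CHO cells stably overexpressing human ADRB2.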 The method, boiled down:
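CHO cells stably over-expressing ADRB2 were plated overnight at 37C, then dosed with compounds plus a stimulation mix containing 100uM IBMX and 25uM Ro-20-1724 for 0.5hr at room temperature. cAMP was measured by HTRF competition, 1hr.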

Test [16] has as its target D(2) dopamine receptor (Homo sapiens) (UniProt P14416). The experiment in a line: Dopamine D2 receptor (DRD2) small molecule agonists, cell-based qHTS assay (AID 1963594). Further: nearly all actives have a fitted effect of over 35% in size. The gist of the method:
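HEK293 cells stably expressing DRD2 were cultured 24 h at 37 C, then given Ro20-1724 (0.1 mM final) and compounds for 10 min at room temperature. NKH477 (200nM) was then added for 30 min. cAMP was read by HTRF.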

For test [17] the target is unchanged. The experiment in a line: Dopamine D2 receptor (DRD2) small molecule antagonists, cell-based qHTS assay (AID 1963595; active means well fitted inhibition curve with a large enough effect in the signal ratio in the repeat runs, with a control signal flat; the % refers to the signal ratio; further: potency means the concentration at half of the fitted maximal effect). The gist of the method: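 Stable D2 receptor HEK293 line, 24 h after seeding. Compound preincubated 10 min, then quinpirole (12 nM) with forskolin analogue NKH477 (200 nM), 30 min, room temperature. Detection by time-resolved FRET of cAMP.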

The target of test [18] is Gonadotropin-releasing hormone receptor (Homo sapiens) (UniProt P30968). The experiment in a line: Human gonadotropin-releasing hormone receptor (GnRHR) small molecule agonists, calcium flux assay in GnRHR-HEK293 cells (AID 1920063). Further: nearly all actives have a fitted effect of over 35% in size. The gist of the method:
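Compounds dissolved in DMSO are pin-transferred onto dye-loaded GnRHR-HEK293 cells, which were seeded 18 h before at 37 C/5% CO2. Calcium signal is read as fluorescence intensity at 1 s intervals for 3 min.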

Test [19] is described as follows: p53 small molecule agonists, cell-based qHTS assay (AID 1963582; active means well fitted activation curve with a large enough effect in the signal ratio in the repeat runs, not every such curve was filed as active; the % refers to the signal ratio; further: potency means the concentration at half of the fitted maximal effect). The gist of the method: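 16 h compound exposure (37 C) of p53 response element–bla cells, preceded by 5 h recovery at 37 C/5% CO2; read-out via LiveBLAzer B/G FRET substrate, 2 h RT, fluorescence intensity.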
A short description of test [20]: cAMP Responsive Elements (CRE) small molecule antagonists, cell-based qHTS assay (AID 1963591; active means well fitted inhibition curve with a large enough effect in the signal ratio in the repeat runs, not every such curve was filed as active; the % refers to the signal ratio). The method, boiled down: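 First, CRE-bla HEK293T cells settled 18 h at 37 C. Next, compound and 0.25 uM final NKH477 were applied for 3 h. Last, LiveBLAzer B/G substrate was loaded for 2 h at room temperature.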

Sequence of 5-hydroxytryptamine receptor 2A (Homo sapiens) (P28223 whole entry, looked up): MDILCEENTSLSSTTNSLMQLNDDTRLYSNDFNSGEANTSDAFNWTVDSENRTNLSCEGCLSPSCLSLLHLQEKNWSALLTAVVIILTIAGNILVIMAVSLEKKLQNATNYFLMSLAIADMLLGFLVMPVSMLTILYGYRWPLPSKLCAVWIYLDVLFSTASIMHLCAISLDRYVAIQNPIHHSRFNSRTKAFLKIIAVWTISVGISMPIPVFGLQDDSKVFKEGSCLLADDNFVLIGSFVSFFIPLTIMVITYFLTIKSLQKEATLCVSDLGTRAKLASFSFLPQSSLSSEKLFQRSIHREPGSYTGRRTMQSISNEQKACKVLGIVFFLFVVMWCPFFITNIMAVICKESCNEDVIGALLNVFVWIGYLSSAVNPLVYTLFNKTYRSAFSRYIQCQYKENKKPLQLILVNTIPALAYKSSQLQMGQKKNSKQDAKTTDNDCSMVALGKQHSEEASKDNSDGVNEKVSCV
Sequence of Muscarinic acetylcholine receptor M1 (Homo sapiens) (P11229 whole entry, looked up): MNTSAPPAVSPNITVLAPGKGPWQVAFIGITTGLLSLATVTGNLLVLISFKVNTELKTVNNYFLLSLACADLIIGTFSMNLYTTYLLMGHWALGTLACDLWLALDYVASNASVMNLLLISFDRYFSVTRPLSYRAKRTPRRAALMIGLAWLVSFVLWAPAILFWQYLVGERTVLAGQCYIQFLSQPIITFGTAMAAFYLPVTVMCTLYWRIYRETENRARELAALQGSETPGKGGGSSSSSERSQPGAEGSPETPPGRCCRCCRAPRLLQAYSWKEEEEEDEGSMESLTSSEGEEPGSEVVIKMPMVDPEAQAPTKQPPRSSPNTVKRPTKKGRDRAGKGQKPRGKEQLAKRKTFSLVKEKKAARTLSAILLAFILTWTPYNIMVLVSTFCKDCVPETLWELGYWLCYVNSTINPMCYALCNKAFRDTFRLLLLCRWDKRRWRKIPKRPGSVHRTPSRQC
Sequence of Gonadotropin-releasing hormone receptor (Homo sapiens) (P30968 whole entry, looked up): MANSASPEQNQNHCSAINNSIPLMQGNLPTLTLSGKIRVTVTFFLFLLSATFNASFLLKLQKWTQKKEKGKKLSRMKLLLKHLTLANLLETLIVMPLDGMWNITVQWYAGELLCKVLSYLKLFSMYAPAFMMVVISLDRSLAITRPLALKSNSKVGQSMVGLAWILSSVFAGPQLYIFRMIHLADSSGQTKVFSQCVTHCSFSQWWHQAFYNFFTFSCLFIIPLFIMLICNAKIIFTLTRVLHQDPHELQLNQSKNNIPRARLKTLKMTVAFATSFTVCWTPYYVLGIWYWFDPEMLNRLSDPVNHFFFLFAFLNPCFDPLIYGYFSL
Sequence of D(2) dopamine receptor (Homo sapiens) (P14416 whole entry, looked up): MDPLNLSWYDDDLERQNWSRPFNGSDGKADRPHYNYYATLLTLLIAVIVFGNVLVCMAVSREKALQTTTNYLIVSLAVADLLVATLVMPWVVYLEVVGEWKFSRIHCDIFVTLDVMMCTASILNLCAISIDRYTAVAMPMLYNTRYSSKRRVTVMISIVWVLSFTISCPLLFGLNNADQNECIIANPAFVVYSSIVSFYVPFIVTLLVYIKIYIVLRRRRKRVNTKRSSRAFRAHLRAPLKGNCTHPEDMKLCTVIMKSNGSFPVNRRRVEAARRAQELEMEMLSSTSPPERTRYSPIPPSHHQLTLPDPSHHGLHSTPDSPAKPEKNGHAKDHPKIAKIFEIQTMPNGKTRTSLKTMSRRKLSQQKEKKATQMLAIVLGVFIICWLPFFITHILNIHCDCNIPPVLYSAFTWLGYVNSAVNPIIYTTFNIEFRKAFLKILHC
Sequence of Beta-2 adrenergic receptor (Homo sapiens) (P07550 whole entry, looked up): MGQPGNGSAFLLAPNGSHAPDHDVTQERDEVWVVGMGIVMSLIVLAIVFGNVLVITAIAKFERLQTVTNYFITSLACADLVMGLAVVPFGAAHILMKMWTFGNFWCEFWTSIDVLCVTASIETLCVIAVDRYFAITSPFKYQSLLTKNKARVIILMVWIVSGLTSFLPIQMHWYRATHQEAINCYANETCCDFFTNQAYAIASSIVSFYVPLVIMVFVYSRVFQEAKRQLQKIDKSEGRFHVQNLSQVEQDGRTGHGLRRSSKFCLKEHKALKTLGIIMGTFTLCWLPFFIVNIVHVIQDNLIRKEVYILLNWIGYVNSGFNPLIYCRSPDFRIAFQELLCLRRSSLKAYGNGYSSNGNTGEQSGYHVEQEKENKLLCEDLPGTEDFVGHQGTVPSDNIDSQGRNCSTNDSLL
Sequence of KiSS-1 receptor (Homo sapiens) (Q969F8 whole entry, looked up): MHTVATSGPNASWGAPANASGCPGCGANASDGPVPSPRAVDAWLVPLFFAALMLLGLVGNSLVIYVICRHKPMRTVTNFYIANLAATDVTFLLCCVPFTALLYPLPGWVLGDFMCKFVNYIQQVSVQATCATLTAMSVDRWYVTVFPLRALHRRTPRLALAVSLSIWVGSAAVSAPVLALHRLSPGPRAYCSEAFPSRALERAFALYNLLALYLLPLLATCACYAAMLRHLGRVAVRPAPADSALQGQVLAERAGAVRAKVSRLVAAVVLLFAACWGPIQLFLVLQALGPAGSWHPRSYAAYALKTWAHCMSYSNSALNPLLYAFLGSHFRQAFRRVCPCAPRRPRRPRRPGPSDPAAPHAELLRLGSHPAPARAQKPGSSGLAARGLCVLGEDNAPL

Turning to `COC(=O)c1cccc(C(=O)OC)c1`, the Potency result in test [1], in [2], in test [3], in test [4], in [5] and in test [6] was “inactive” throughout. Also, the Potency result in [7], in test [8], in [9], in [10], in test [11] and in [12] was “inactive” throughout. For the same molecule, the Potency result in [13], in test [15], in test [16] and in [17] was “inactive” throughout. Also, the Potency result in test [14] was “inactive and 15.4 µM (active)”.

In the case of `CCCCCCC(=O)O`, the Potency result in test [1], in [18], in test [2], in test [3], in test [4] and in test [5] was “inactive” throughout. Besides, the Potency result in [6], in test [7], in test [8], in test [19], in [9] and in test [10] was “inactive” each time. For the same molecule, the Potency entry in [11], in [12], in [13], in test [20], in test [14] and in [16] was “inactive” in each case. The Potency entry in [17] was “inactive”.

With `c1ccc2c(c1)Cc1ccccc1-2`, the Potency result in test [1], in test [2], in test [4], in test [5], in test [6] and in [7] was “inactive” throughout. The Potency entry in test [8], in test [19], in test [9], in test [10], in [11] and in test [12] was “inactive” throughout. The Potency result in test [13], in test [20], in test [14], in test [16] and in test [17] was “inactive” in each case.

As to `C=C(C)C(=O)OCC(C)O` (centres undefined), the Potency result in test [1], in test [2], in test [3], in test [6], in [7] and in test [8] was “inactive” in each case. In addition, the Potency result in test [9], in test [11], in [12], in test [20], in [14] and in [15] was “inactive” in each case. Further, the Potency entry in [16] and in test [17] was “inactive” throughout.

In the case of `C=C[C@@]1(C)CC(=O)[C@]2(O)[C@@]3(C)[C@@H](O)CCC(C)(C)[C@@H]3[C@H](O)[C@H](OC(C)=O)[C@@]2(C)O1`, the Potency result in test [1], in test [3], in [4], in test [5], in test [6] and in [7] was “inactive” in each case. For the same molecule, the Potency entry in [8], in [19], in test [9], in [10], in test [11] and in test [12] was “inactive” throughout. Besides, the Potency result in [16] was “inactive”. The Potency in test [13] is 243 nM (active) and 298 nM (active); in [15], 119 nM (active); in test [17] it was 30.6 nM (active) and 944 nM (active).

As for `CC(C)=CCC/C(C)=C/C=O`, the Potency entry in test [1], in [18], in [2], in [3], in [4] and in [5] was “inactive” in each case. The Potency entry in test [6], in test [7], in test [8], in [19], in test [9] and in [10] was “inactive” each time. The Potency entry in test [11], in [12], in test [13], in test [20], in test [14] and in test [15] was “inactive” in each case. Moreover, the Potency entry in [16] and in test [17] was “inactive” throughout.

On to `S=c1nc[nH]c2nc[nH]c12`, for which the Potency result in test [1], in [2], in test [3], in test [4], in [5] and in [6] was “inactive” throughout. The Potency result in test [7], in [8], in test [13], in [20], in test [14] and in [15] was “inactive” each time. The Potency result in [16] and in test [17] was “inactive” throughout. In addition, the Potency in [19] is 9.99 µM (active) and 7.93 µM (active).

Turning to `CC(=O)Nc1nnc(S(N)(=O)=O)s1`, the Potency entry in test [1], in [18], in test [2], in test [3], in [4] and in [5] was “inactive” in each case. In addition, the Potency result in test [6], in test [7], in test [8], in test [19], in test [13] and in test [20] was “inactive” throughout. Also, the Potency entry in [14], in test [15], in test [16] and in test [17] was “inactive” in each case.

For the origin of these results see PubChem BioAssay (Tox21).
